Experimental data reported in PubChem BioAssay (Tox21).
Results filed as inconclusive are left out. Active and inactive are the calls of the source. Unless noted, calls come from the whole dose curve.

What was measured:
[1] = Nuclear factor erythroid 2-related factor 2/antioxidant responsive element (Nrf2/ARE) small molecule agonists: qHTS cell viability counter screen in human keratinocytes (AID 1919968; active = well fitted curve in the direction sought with a large enough effect in the repeat runs; an effect the other way counts as inactive or inconclusive; note: nearly all actives have a fitted effect of over 55% in size; note: potency is the fitted concentration of half-maximal effect)
Procedure, shortened: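 Cytotoxicity was multiplexed with the Nrf2/ARE luciferase assay in the same wells. Stably transfected HaCaT keratinocytes were treated with test compounds for 23 h at 37 C. Cell viability was then measured by CellTiter-Fluor fluorescence.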

[2] = target: Gonadotropin-releasing hormone receptor (Homo sapiens) (UniProt P30968); assay: Human gonadotropin-releasing hormone receptor (GnRHR) small molecule agonists, calcium flux assay in GnRHR-HEK293 cells (AID 1920063); note: nearly all actives have a fitted effect of over 35% in size
Procedure, shortened: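 Agonist activity was measured as intracellular calcium flux in HEK293 cells engineered to stably express human GnRHR. After dye loading for 1 hour at 37 C, compounds in DMSO were added and fluorescence was followed for 3 minutes.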

[3] = target: KiSS-1 receptor (Homo sapiens) (UniProt Q969F8); assay: Human kisspeptin (KISS1R) small molecule agonists, calcium flux assay in KISS1R-HEK293 cells (AID 1920064; active = well fitted curve in the direction sought with a large enough effect in the repeat runs; an effect the other way counts as inactive or inconclusive)
Procedure, shortened: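 Agonist activity is monitored as intracellular calcium rise in engineered HEK293 cells carrying human KISS1R. Cells are dye-loaded for 1 h at 37 C before compound addition, and fluorescence is recorded for 3 min.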

[4] = G protein-coupled receptor (GPCR) small molecule agonists, calcium flux assay: HEK293 wild type cell line counter screen (AID 1920065)
Procedure, shortened: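 Seed cells, incubate 18 h (37 C, 5% CO2); add calcium dye, 1 h at 37 C; pin-transfer compounds, ATP control or DMSO; read fluorescence 480/540 nm each second for 3 min.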

[5] = p53 small molecule agonists, cell-based qHTS assay with human liver microsomes (AID 1963577);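 note: p53 response element beta-lactamase reporter cells with liver microsomes plus NADPH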
Procedure, shortened: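 Reporter activation was measured by LiveBLAzer fluorescence intensity in p53RE-bla cells, which had been exposed to compounds for 16 h at 37 C alongside 0.5 mg/mL human liver microsomes and 0.5 mg/mL NADPH (final concentrations).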

[6] = p53 small molecule agonists, cell-based qHTS assay with rat liver microsomes (AID 1963578)
Procedure, shortened: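 Compound in DMSO added to p53RE-bla cells 5 h post-plating; rat microsomes/NADPH 0.5 mg/mL final; 16 h, 37 C; LiveBLAzer 2 h RT.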

[7] = p53 small molecule agonists, cell-based qHTS assay with human liver microsomes: qHTS cell viability counter screen (AID 1963579); note: nearly all actives have a fitted effect of over 45% in size; note: potency is the fitted concentration of half-maximal effect
Procedure, shortened: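 HLM-supplemented (0.5 mg/mL final) and NADPH-supplemented (0.5 mg/mL final) p53RE-bla cultures, 4,000 cells per well, were dosed with compounds in DMSO for 16 h at 37 C; luminescent ATP detection (CellTiter-Glo, 30 min, room temperature) quantified surviving cells.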

[8] = p53 small molecule agonists, cell-based qHTS assay with rat liver microsomes: qHTS cell viability counter screen (AID 1963580); note: nearly all actives have a fitted effect of over 45% in size
Procedure, shortened: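 Counter screen for cytotoxicity under metabolic activation: rat liver microsomes and NADPH, 0.5 mg/mL final each, added with compounds to p53RE-bla HCT-116 cells; 16 h at 37 C, then ATP luminescence read.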

[9] = p53 small molecule agonists, cell-based qHTS assay: qHTS cell viability counter screen (AID 1963581); note: nearly all actives have a fitted effect of over 45% in size; note: potency is the fitted concentration of half-maximal effect
Procedure, shortened: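 Viability was counter-screened in parallel with the p53 agonist reporter by measuring intracellular ATP luminescence in the same HCT-116 p53RE-bla wells after 16 h compound treatment at 37 C.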

[10] = target: Muscarinic acetylcholine receptor M1 (Homo sapiens) (UniProt P11229); assay: Cholinergic receptor muscarinic 1 (CHRM1) small molecule antagonists, cell-based qHTS assay (AID 1963588); note: nearly all actives have a fitted effect of over 40% in size; note: potency is the fitted concentration of half-maximal effect
Procedure, shortened: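 Compounds were tested at 15 concentrations in three independent runs. Dye-loaded CHRM1-CHO cells were exposed 5 min at room temperature before stimulation by acetylcholine added at 50nM. Intracellular calcium was read kinetically on FDSS for 3 min.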

[11] = target: Muscarinic acetylcholine receptor M1 (Homo sapiens) (UniProt P11229); assay: Cholinergic receptor muscarinic 1 (CHRM1) small molecule agonists, cell-based qHTS assay (AID 1963589); note: nearly all actives have a fitted effect of over 35% in size
Procedure, shortened: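 Cells were plated and incubated 18 h at 37 C/5% CO2, loaded with calcium dye for 1 h at 37 C, then treated with compounds in DMSO. Fluorescence was recorded kinetically at 1 sec intervals.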

[12] = cAMP Responsive Elements (CRE) small molecule agonists, cell-based qHTS assay (AID 1963590)
Procedure, shortened: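 Cells carrying a CRE-driven beta-lactamase reporter (HEK 293T) are seeded, incubated overnight (18 h), and treated with test compounds for 3 h at 37 C; reporter activity is then detected with a FRET substrate after 2 h at room temperature.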

[13] = cAMP Responsive Elements (CRE) small molecule antagonists, cell-based qHTS assay (AID 1963591; active = well fitted inhibition curve with a large enough effect in the signal ratio in the repeat runs, not every such curve was filed as active; the % refers to the signal ratio; note: potency is the fitted concentration of half-maximal effect)
Procedure, shortened: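 Cells (CRE-bla HEK 293T, DMEM with 10% dialyzed FBS and 25 mM HEPES) are seeded and incubated 18 h. Compounds are added with NKH477 agonist at 0.25 uM final for 3 h, then FRET substrate for 2 h.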

[14] = target: Beta-2 adrenergic receptor (Homo sapiens) (UniProt P07550); assay: Adrenergic beta2 receptor (ADRB2) small molecule antagonists, cell-based qHTS assay (AID 1963592); note: series mostly up to about 92 µM; nearly all actives have a fitted effect of over 50% in size
Procedure, shortened: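 Assay format: CHO-ADRB2 cells, 18-20hr seeding at 37C/5% CO2, then compound plus 1nM isoproterenol agonist mix for 0.5hr RT. Homogeneous time-resolved fluorescence cAMP detection after 1hr, expressed as 665/615 nm ratio.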

[15] = target: Beta-2 adrenergic receptor (Homo sapiens) (UniProt P07550); assay: Adrenergic beta2 receptor (ADRB2) small molecule agonists, cell-based qHTS assay (AID 1963593);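 note: CHO cells stably overexpressing human ADRB2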
Procedure, shortened: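 CHO cells stably over-expressing ADRB2 were plated overnight at 37C, then dosed with compounds plus a stimulation mix containing 100uM IBMX and 25uM Ro-20-1724 for 0.5hr at room temperature. cAMP was measured by HTRF competition, 1hr.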

[16] = target: D(2) dopamine receptor (Homo sapiens) (UniProt P14416); assay: Dopamine D2 receptor (DRD2) small molecule agonists, cell-based qHTS assay (AID 1963594); note: nearly all actives have a fitted effect of over 35% in size
Procedure, shortened: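 HEK293 cells stably expressing DRD2 were cultured 24 h at 37 C, then given Ro20-1724 (0.1 mM final) and compounds for 10 min at room temperature. NKH477 (200nM) was then added for 30 min. cAMP was read by HTRF.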

[17] = target: D(2) dopamine receptor (Homo sapiens) (UniProt P14416); assay: Dopamine D2 receptor (DRD2) small molecule antagonists, cell-based qHTS assay (AID 1963595; active = well fitted inhibition curve with a large enough effect in the signal ratio in the repeat runs, with a control signal flat; the % refers to the signal ratio)
Procedure, shortened: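 DRD2-HEK293; 0.1 mM Ro20-1724; cpd 10 min RT; NKH477 200 nM + quinpirole 12 nM, 30 min RT; HTRF cAMP (cAMP-d2/anti-cAMP cryptate), 665/620 nm ratio after 1 h.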

[18] = target: 5-hydroxytryptamine receptor 2A (Homo sapiens) (UniProt P28223); assay: 5-hydroxytryptamine receptor 2A (HTR2A) small molecule antagonists, cell-based qHTS assay (AID 1963586); note: nearly all actives have a fitted effect of over 45% in size
Procedure, shortened: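 CHO cells stably expressing human HTR2A were plated for 18 h at 37 C, then loaded with calcium dye for 1 h. Compounds were preincubated 5 min at room temperature before DOI (4 nM solution) was added. Kinetic fluorescence was read for 3 min.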

[19] = p53 small molecule agonists, cell-based qHTS assay (AID 1963582; active = well fitted activation curve with a large enough effect in the signal ratio in the repeat runs, not every such curve was filed as active; the % refers to the signal ratio)
Procedure, shortened: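 Cells carrying a p53-responsive bla reporter are treated with test compounds for 16 h at 37 C; beta-lactamase activity is then detected with LiveBLAzer B/G FRET substrate after 2 h at room temperature.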

[20] = target: 5-hydroxytryptamine receptor 2A (Homo sapiens) (UniProt P28223); assay: 5-hydroxytryptamine receptor 2A (HTR2A) small molecule agonists, cell-based qHTS assay (AID 1963587); note: nearly all actives have a fitted effect of over 30% in size
Procedure, shortened: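 HTR2A-CHO cells, plated 18 h at 37 C/5% CO2, dye-loaded 1 h at 37 C; compounds in DMSO added by pin tool (agonist mode). Intracellular calcium flux read as kinetic fluorescence on FDSS over 2 min at 1 s intervals.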

Measured: Potency

Chain of Muscarinic acetylcholine receptor M1 (Homo sapiens) (P11229 whole entry, looked up): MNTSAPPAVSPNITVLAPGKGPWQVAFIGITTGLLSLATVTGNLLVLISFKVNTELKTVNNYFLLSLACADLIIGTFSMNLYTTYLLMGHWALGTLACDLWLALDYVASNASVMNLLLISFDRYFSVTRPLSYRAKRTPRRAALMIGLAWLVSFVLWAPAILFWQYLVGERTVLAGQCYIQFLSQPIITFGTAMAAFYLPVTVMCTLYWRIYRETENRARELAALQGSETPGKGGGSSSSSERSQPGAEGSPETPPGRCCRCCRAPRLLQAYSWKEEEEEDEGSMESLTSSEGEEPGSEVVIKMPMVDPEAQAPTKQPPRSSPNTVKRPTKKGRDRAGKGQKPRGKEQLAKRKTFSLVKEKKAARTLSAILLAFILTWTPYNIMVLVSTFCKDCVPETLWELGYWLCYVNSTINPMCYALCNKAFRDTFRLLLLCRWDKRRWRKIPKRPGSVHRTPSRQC
Chain of Gonadotropin-releasing hormone receptor (Homo sapiens) (P30968 whole entry, looked up): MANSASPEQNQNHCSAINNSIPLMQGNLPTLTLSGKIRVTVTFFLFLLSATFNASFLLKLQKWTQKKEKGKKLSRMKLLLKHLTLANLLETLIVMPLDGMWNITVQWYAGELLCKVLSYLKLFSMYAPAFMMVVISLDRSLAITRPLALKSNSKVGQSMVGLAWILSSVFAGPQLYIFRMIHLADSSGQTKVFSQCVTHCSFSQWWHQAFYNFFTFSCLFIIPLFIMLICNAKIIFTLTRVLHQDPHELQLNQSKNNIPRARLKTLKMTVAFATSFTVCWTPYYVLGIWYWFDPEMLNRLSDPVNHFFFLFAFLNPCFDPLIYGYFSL
Chain of Beta-2 adrenergic receptor (Homo sapiens) (P07550 whole entry, looked up): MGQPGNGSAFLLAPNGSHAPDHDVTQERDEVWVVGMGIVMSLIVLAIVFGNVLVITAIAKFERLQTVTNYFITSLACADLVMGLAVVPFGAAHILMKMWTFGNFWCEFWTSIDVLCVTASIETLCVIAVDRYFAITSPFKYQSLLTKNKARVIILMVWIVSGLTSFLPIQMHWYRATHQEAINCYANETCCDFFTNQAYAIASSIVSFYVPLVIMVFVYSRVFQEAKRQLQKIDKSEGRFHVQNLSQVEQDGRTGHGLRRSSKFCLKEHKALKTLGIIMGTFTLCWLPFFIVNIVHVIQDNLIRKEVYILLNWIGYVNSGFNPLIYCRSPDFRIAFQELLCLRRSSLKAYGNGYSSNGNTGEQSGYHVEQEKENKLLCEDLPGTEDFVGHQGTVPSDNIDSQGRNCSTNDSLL
Chain of 5-hydroxytryptamine receptor 2A (Homo sapiens) (P28223 whole entry, looked up): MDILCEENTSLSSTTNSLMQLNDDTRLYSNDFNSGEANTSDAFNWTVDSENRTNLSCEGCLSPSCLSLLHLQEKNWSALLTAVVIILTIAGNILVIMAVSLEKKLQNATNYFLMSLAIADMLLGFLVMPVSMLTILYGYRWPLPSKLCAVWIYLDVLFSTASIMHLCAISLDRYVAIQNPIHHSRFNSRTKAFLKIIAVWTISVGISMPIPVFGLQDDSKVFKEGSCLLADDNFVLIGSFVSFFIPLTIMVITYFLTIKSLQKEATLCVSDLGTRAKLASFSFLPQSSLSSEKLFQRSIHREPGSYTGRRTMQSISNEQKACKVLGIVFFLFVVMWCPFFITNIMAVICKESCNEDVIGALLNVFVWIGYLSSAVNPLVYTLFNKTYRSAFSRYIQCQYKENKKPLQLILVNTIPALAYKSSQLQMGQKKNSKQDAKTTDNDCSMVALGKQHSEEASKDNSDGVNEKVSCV
Chain of D(2) dopamine receptor (Homo sapiens) (P14416 whole entry, looked up): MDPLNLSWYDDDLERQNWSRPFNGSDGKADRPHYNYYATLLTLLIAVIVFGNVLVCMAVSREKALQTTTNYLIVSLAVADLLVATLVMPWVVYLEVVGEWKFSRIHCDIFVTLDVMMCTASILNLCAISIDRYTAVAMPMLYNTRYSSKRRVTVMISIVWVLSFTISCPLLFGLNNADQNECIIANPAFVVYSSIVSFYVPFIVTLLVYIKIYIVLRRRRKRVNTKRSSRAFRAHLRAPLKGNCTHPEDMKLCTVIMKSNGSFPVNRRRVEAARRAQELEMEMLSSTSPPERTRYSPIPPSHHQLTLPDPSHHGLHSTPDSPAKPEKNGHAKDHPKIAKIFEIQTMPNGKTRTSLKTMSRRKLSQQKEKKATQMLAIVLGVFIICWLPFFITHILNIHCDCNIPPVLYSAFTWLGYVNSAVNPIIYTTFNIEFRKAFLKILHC
Chain of KiSS-1 receptor (Homo sapiens) (Q969F8 whole entry, looked up): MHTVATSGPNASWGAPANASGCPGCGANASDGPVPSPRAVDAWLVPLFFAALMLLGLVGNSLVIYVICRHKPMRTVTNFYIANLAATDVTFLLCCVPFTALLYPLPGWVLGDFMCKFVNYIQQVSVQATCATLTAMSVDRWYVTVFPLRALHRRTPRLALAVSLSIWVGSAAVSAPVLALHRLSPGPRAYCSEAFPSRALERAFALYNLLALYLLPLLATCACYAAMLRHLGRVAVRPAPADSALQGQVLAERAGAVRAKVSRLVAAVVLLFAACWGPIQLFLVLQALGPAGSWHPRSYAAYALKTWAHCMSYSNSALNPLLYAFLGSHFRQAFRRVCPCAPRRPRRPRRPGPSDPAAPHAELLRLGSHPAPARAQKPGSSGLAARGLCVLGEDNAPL

CCCOC(=O)c1c(Cl)c(Cl)c(Cl)c(Cl)c1C(=O)OCCC
inactive: [1] | [2] | [3] | [4] | [5] | [6] | [7] | [8] | [9] | [10] | [11] | [12] | [13] | [14] | [15] | [16] | [17]

Cc1cc(-c2ccc(N=Nc3cc(S(=O)(=O)O)c4ccccc4c3N)c(C)c2)ccc1N=Nc1cc(S(=O)(=O)O)c2ccccc2c1N
inactive: [1] | [2] | [3] | [4] | [5] | [6] | [7] | [8] | [9] | [18] | [11] | [14] | [15] | [16] | [17]

C1CCC2=NCCCN2CC1
inactive: [1] | [2] | [3] | [4] | [5] | [6] | [7] | [8] | [19] | [18] | [20] | [10] | [11] | [12] | [13] | [14] | [16] | [17]

CC(C)(C)c1ccc(C(=O)CCCN2CCC(OC(c3ccccc3)c3ccccc3)CC2)cc1
inactive: [2] | [3] | [4] | [5] | [6] | [7] | [8] | [14] | [17]
active: [1] 6.68 µM | [9] 11.2 µM

CC1=C(C(=O)O)N2C(=O)[C@@H](NC(=O)[C@H](N)c3ccc(O)cc3)[C@H]2SC1
inactive: [1] | [2] | [3] | [4] | [5] | [6] | [7] | [8] | [19] | [18] | [20] | [10] | [11] | [12] | [13] | [14] | [16] | [17]

O=C1c2ccccc2C(=O)c2c(O)ccc(O)c21
inactive: [1] | [2] | [3] | [4] | [5] | [6] | [7] | [8] | [19] | [18] | [20] | [10] | [11] | [13] | [14] | [15] | [16] | [17]

Cc1ccc(O)c2ncccc12
inactive: [2] | [3] | [4] | [5] | [6] | [7] | [9] | [19] | [18] | [20] | [10] | [12] | [14] | [17]
active: [1] 2.66 µM | [13] 13.3 µM

Oc1ccc(N=Nc2ccccc2)cc1
active: [1] 55.2 µM
inactive: [2] | [3] | [4] | [5] | [6] | [7] | [8] | [19] | [20] | [10] | [11] | [12] | [13] | [16]

Oc1ccc2ccccc2c1
inactive: [1] | [2] | [3] | [4] | [5] | [6] | [7] | [8] | [19] | [18] | [11] | [12] | [13] | [16]

O=C(CN1CCNCC1)NC1CCCCC1
inactive: [1] | [2] | [3] | [4] | [5] | [6] | [7] | [9] | [19] | [18] | [20] | [10] | [11] | [12] | [13] | [14] | [15] | [17]

CCN(CC)CCOC(=O)C(c1ccccc1)C1CCCCC1 (stereo unspecified)
inactive: [1] | [2] | [3] | [4] | [5] | [6] | [7] | [8] | [11] | [13] | [14] | [15]
active: [10] 0.041 µM

CCCCCCCC/C=C\CCCCCCCC(=O)OCCOC(=O)CCCCCCC/C=C\CCCCCCCC
inactive: [1] | [2] | [3] | [4] | [5] | [6] | [7] | [8] | [19] | [18] | [20] | [10] | [11] | [12] | [14] | [16] | [17]

Oc1ccc(C2(c3ccc(O)c(C4CCCCC4)c3)CCCCC2)cc1C1CCCCC1
active: [1] 12.2 µM | [7] 20.4 µM | [13] 21.7 µM
inactive: [2] | [3] | [4] | [5] | [6] | [8] | [18] | [20] | [10] | [11] | [14] | [16] | [17]

CCc1ccc(C)cc1
inactive: [1] | [2] | [3] | [4] | [5] | [6] | [7] | [8] | [19] | [18] | [20] | [10] | [11] | [12] | [13] | [16] | [17]

c1ccc2c(c1)ccc1c3ccccc3ccc21
inactive: [1] | [2] | [3] | [4] | [5] | [6] | [7] | [9] | [19] | [18] | [20] | [10] | [11] | [12] | [13] | [14] | [16] | [17]
